# Assay results: PubChem BioAssay AID932 (The Scripps Research Institute Molecular Screening Center, 2007)
# In all, about 200,000 compounds went through this assay and about 5,100 (2.5%) were called active.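 How the source made its calls: active means activation above the screen-wide mean activation plus 3 SD (cut at about 130% in these data); inactive means the rest.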 The list comes from a sample in which actives are over-represented; it also holds similar structures and randomly drawn compounds.
# Assay: STAT1 signaling activators, primary screen, cell-based, HTS, luciferase reporter (AID 932);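 further: raw ratio to IFN-gamma control signal so 100% means no change and 0% no light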
# Settings: NIH 3T3 STAT1-luciferase reporter, IFN-gamma, luminescence; at 5.5 µM; stronger effect = higher value; 100% = IFN-gamma alone, no compound
row,Compound,activation (% of control)
1,NS(=O)(=O)c1ccc(CCNC(=O)CCCn2c(SCC(=O)N3CCCC3)nc3ccsc3c2=O)cc1,99.5% (inactive)
2,C=CCn1c(C)cc(C2=NNC(=NCC)SC2)c1C,15.6% (inactive)
3,Cc1cccc(NC(=O)Nc2cccc(Oc3c(F)c(F)c(F)c(F)c3F)c2)c1,101% (inactive)
4,COC(=O)c1ccc(-n2cnc3ccccc32)nc1,129% (active)
5,O=C(Nc1nnc(CCc2ccccc2)s1)C1CCCO1 (configuration not stated),109% (inactive)
6,O=C(Nc1nc2ccc(S(=O)(=O)N3CCCC3)cc2s1)C1CCCO1 (configuration not stated),95.5% (inactive)
7,COc1ccc(-c2nc(-c3ccccc3)no2)c(OC)c1,43.8% (inactive)
8,Cc1ccc(-n2c(C)cc(/C=C(\C#N)C(=O)NCC3CCCO3)c2C)cc1 (configuration not stated),140% (active)
9,Cc1ccc(-c2cn3cc([N+](=O)[O-])ccc3n2)cc1,133% (active)
10,COc1cc(NC(=O)CSc2nnc3ccc(-c4ccncc4)nn23)cc(OC)c1,104% (inactive)
11,CN(C(=O)COc1ccccc1)c1nnc(-c2ccncc2)s1,107% (inactive)
12,O=C(Nc1ccc2nc3n(c(=O)c2c1)CCCCC3)c1ccccc1Cl,101% (inactive)
13,O=C1C(C=NCC2CCCO2)=C(O)c2ccccc21 (configuration not stated),137% (active)
14,COC(=O)c1ccc(CN2CCN(CCCc3ccccc3)C(CCO)C2)cc1 (configuration not stated),96.7% (inactive)
15,Cc1cc(C)nc(-n2ncc3c2CC(c2ccc(C(C)C)cc2)CC3=O)n1 (configuration not stated),104% (inactive)
16,O=c1oc2ccccc2cc1-c1csc(Nc2ccc(O)cc2)n1,117% (inactive)

row,Compound,activation (% of control)
1,Cc1ccc(S(=O)(=O)N(C)C)cc1NC(=O)c1ccccc1Br,106% (inactive)
2,O=C(COC(=O)c1ccc2c(c1)OCCO2)NCc1ccccc1,101% (inactive)
3,COc1ccc(S(=O)(=O)NCC2CCCN(C(=O)c3occc3C)C2)cc1 (configuration not stated),96.8% (inactive)
4,OCC1(CCc2ccccc2)CCN(Cc2ccc3nsnc3c2)CC1,100% (inactive)
5,CCc1ccccc1NC(=O)CSc1nnc(-c2ccncc2)o1,99.3% (inactive)
6,COc1cc(NC(=O)c2ccc3c(c2)OCO3)ccc1NC(=O)c1cccs1,101% (inactive)
7,CC(=O)c1sc(NC(=O)c2ccc(C)cc2)nc1C,161% (active)
8,CC1(C)CC(=O)C/C(=N\NC(=O)c2cccs2)C1,101% (inactive)
9,CC1=NN(c2ccccc2)C(=O)C1C(=O)c1ccc([N+](=O)[O-])cc1 (configuration not stated),94.7% (inactive)
10,COc1ccc(C(=O)Nc2nc(-c3ccc(S(=O)(=O)N4CCOCC4)cc3)cs2)cc1,85.1% (inactive)
11,Cc1ccc2cc3cc(C(=O)N4CCCCCC4)oc3nc2c1,169% (active)
12,O=C(OCc1ccc([N+](=O)[O-])cc1)c1ccccn1,95.9% (inactive)
13,Cc1ccc(-c2csc(NNC(=O)c3ccccc3)n2)cc1,102% (inactive)
14,O=C(COc1ccccc1Cl)Nc1ccc(C(=O)c2ccc(C(=O)O)cc2)cc1,98% (inactive)
15,CC(C)C(=O)Nc1cccc(NC(=O)c2ccc([N+](=O)[O-])cc2Cl)c1,112% (inactive)
16,COc1ccc(C(=S)Nc2ccccc2)cc1,118% (inactive)
